Assay results as given in the supplement of paper PMC6555819.

Key:
Assay in all cases: PBM binding z-score (relative to random genomic background probes); higher = stronger binding; sequences stand for … in GC…GCGATTGACAGCGTAGAATGAAGG
[1] = system: RARb homodimer (NR concentration 270 nM)
In short: (§1)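 For binding z-scores, the reference was random background probes on custom Agilent 4×180K protein-binding microarrays. These arrays were incubated 1 h with ligand-free nuclear receptor dimers in PBS pH 7.4, 2% milk, 0.02% Triton X-100, 1 mM DTT, 0.2 mg/mL BSA and 0.4 mg/ml salmon testes DNA. Fluorescence was scanned after antibody detection of each partner (one per run) and regression-normalized.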

[2] = system: RARg:RXRa (NR concentration 270 nM, RXRa partner concentration 90 nM)
In short: as §1

[3] = system: RARg homodimer (NR concentration 270 nM)
In short: as §1

[4] = system: RXRa DBDmut IVT, anti-RXR (DBD mutation: RXRa K156A/R161A, NR concentration 90 nM)
In short: as §1

[5] = system: RXRa homodimer (NR concentration 180 nM)
In short: as §1

[6] = system: THRa:RXRa (NR concentration 90 nM, RXRa partner concentration 90 nM)
In short: as §1

[7] = system: THRa homodimer (NR concentration 90 nM)
In short: as §1

[8] = system: VDR homodimer (NR concentration 270 nM)
In short: as §1

GATACAGGGTCAAGGCCAAAGTACGCGTATTGAT
PBM binding z-score [1]: 3.82 | PBM binding z-score [2]: 5.66 | PBM binding z-score [3]: 5.29 | PBM binding z-score [4]: 2.45 | PBM binding z-score [5]: 6.07 | PBM binding z-score [6]: 3.76 | PBM binding z-score [7]: 1.43 | PBM binding z-score [8]: 2.52

CCCACTGGGCCATCAGGTCATTGATATCAACGTT
PBM binding z-score [1]: 2.77 | PBM binding z-score [2]: 2.09 | PBM binding z-score [3]: 1.65 | PBM binding z-score [4]: -0.268 | PBM binding z-score [5]: 1.3 | PBM binding z-score [6]: 3.22 | PBM binding z-score [7]: 3.16 | PBM binding z-score [8]: 1.66

TGTCAAAGTTCAAAGGTAACGTCAGTATCCACAC
PBM binding z-score [1]: 4.03 | PBM binding z-score [2]: 6.26 | PBM binding z-score [3]: 5.87 | PBM binding z-score [4]: 4.29 | PBM binding z-score [5]: 6.96 | PBM binding z-score [6]: 3.51 | PBM binding z-score [7]: -0.193 | PBM binding z-score [8]: 4.08

TAGCCTAGGTCAGATCGGGCTAGTATACGCTATA
PBM binding z-score [1]: 1.59 | PBM binding z-score [2]: 2.48 | PBM binding z-score [3]: 3.26 | PBM binding z-score [4]: -0.66 | PBM binding z-score [5]: 1.34 | PBM binding z-score [6]: 3.37 | PBM binding z-score [7]: -0.538 | PBM binding z-score [8]: -0.698

CGTCAAAGTTCAACTAAGGTAACGTAAAGCACGC
PBM binding z-score [1]: 4.51 | PBM binding z-score [2]: 5.92 | PBM binding z-score [3]: 6.41 | PBM binding z-score [4]: 4.68 | PBM binding z-score [5]: 5.28 | PBM binding z-score [6]: 5.33 | PBM binding z-score [7]: 1.93 | PBM binding z-score [8]: 3.26

TCTTGTTGATCAATAGAGGTTAAGAAAGTGCGCT
PBM binding z-score [1]: 1.09 | PBM binding z-score [2]: 0.58 | PBM binding z-score [3]: 0.28 | PBM binding z-score [4]: 0.766 | PBM binding z-score [5]: 1.48 | PBM binding z-score [6]: 1.58 | PBM binding z-score [7]: -0.22 | PBM binding z-score [8]: 0.411

TCGCCTAGGTCATTGGGCCAGTATAGTACGCATC
PBM binding z-score [1]: 2.87 | PBM binding z-score [2]: 3.95 | PBM binding z-score [3]: 3.88 | PBM binding z-score [4]: 2.13 | PBM binding z-score [5]: 2.69 | PBM binding z-score [6]: 2.68 | PBM binding z-score [7]: 0.959 | PBM binding z-score [8]: 1.57

ATACCAAGGTGATCGTGAGGTAGTTGATACTAAC
PBM binding z-score [1]: 0.262 | PBM binding z-score [2]: 0.422 | PBM binding z-score [3]: 0.424 | PBM binding z-score [4]: -0.401 | PBM binding z-score [5]: 0.329 | PBM binding z-score [6]: 1.5 | PBM binding z-score [7]: 0.542 | PBM binding z-score [8]: 0.0713

TATACAGGGTCAAAGCCCAGAGTACGAATGTCGA
PBM binding z-score [1]: 2.97 | PBM binding z-score [2]: 5.26 | PBM binding z-score [3]: 4.63 | PBM binding z-score [4]: 3.03 | PBM binding z-score [5]: 5.9 | PBM binding z-score [6]: 3.23 | PBM binding z-score [7]: 0.46 | PBM binding z-score [8]: 2.85

CCGAGTAGGTTATGGGCCATTCAGGCAACGGTGA
PBM binding z-score [1]: 0.655 | PBM binding z-score [2]: 0.305 | PBM binding z-score [3]: 0.328 | PBM binding z-score [4]: -0.165 | PBM binding z-score [5]: 0.5 | PBM binding z-score [6]: 0.298 | PBM binding z-score [7]: 0.0929 | PBM binding z-score [8]: -0.0394

CCTCGGAGGACAACAGGAGGTCGGAGCTGCCAGA
PBM binding z-score [1]: 1.42 | PBM binding z-score [2]: 1.08 | PBM binding z-score [3]: 1.36 | PBM binding z-score [4]: 0.0321 | PBM binding z-score [5]: 0.223 | PBM binding z-score [6]: 1.35 | PBM binding z-score [7]: 0.0235 | PBM binding z-score [8]: 0.16

TCTAGCAGGCCAGAGGGTCACTCAGGAGGTACGG
PBM binding z-score [1]: 2.75 | PBM binding z-score [2]: 2.62 | PBM binding z-score [3]: 1.67 | PBM binding z-score [4]: 0.0347 | PBM binding z-score [5]: 2.54 | PBM binding z-score [6]: 1.74 | PBM binding z-score [7]: -0.132 | PBM binding z-score [8]: 0.271

GATACAGGGTCAGCTAGAGGCCTGAGTATGGAAA
PBM binding z-score [1]: 2.73 | PBM binding z-score [2]: 4.73 | PBM binding z-score [3]: 4.64 | PBM binding z-score [4]: 1.14 | PBM binding z-score [5]: 4.29 | PBM binding z-score [6]: 2.49 | PBM binding z-score [7]: 0.0158 | PBM binding z-score [8]: 0.311

TGAATGAGGTTAAAAGATCAGGGAACGTTGCAAA
PBM binding z-score [1]: 0.578 | PBM binding z-score [2]: 2.56 | PBM binding z-score [3]: 1.18 | PBM binding z-score [4]: 0.605 | PBM binding z-score [5]: 2.79 | PBM binding z-score [6]: 1.83 | PBM binding z-score [7]: -0.00624 | PBM binding z-score [8]: 0.327

AGAACGAGGACACGCTGAGTTGATAGCAGAGTAG
PBM binding z-score [1]: 0.357 | PBM binding z-score [2]: 0.807 | PBM binding z-score [3]: 1.74 | PBM binding z-score [4]: 0.835 | PBM binding z-score [5]: -0.00543 | PBM binding z-score [6]: 3.15 | PBM binding z-score [7]: 2.29 | PBM binding z-score [8]: 1.14

AGAATGAGGTTATTAAGACCAGGGAATTGCGGTC
PBM binding z-score [1]: 0.935 | PBM binding z-score [2]: 1.24 | PBM binding z-score [3]: 0.733 | PBM binding z-score [4]: 1.64 | PBM binding z-score [5]: 1.91 | PBM binding z-score [6]: 2.17 | PBM binding z-score [7]: 0.47 | PBM binding z-score [8]: 0.915

ATCGAAAGCTCGACGAGGTGAGTATACACCGTTT
PBM binding z-score [1]: -0.193 | PBM binding z-score [2]: -0.12 | PBM binding z-score [3]: 0.303 | PBM binding z-score [4]: -0.125 | PBM binding z-score [5]: 0.189 | PBM binding z-score [6]: 1.02 | PBM binding z-score [7]: 0.249 | PBM binding z-score [8]: -0.291

ATCGAAAGGTCGAAGGTGAGAATACCCACCCGAA
PBM binding z-score [1]: 2.62 | PBM binding z-score [2]: 4.34 | PBM binding z-score [3]: 4.24 | PBM binding z-score [4]: 1.42 | PBM binding z-score [5]: 5.85 | PBM binding z-score [6]: 2.23 | PBM binding z-score [7]: -0.0436 | PBM binding z-score [8]: 0.515

GCTAGCAGGCCATTTGGATCACTCAATGACGGGC
PBM binding z-score [1]: -0.535 | PBM binding z-score [2]: -0.278 | PBM binding z-score [3]: -0.00293 | PBM binding z-score [4]: 0.0121 | PBM binding z-score [5]: -0.0428 | PBM binding z-score [6]: -0.754 | PBM binding z-score [7]: -0.938 | PBM binding z-score [8]: -0.518

ACTCGGAGGACAACGGTCAGAGCTACGCCAGTGA
PBM binding z-score [1]: 1.51 | PBM binding z-score [2]: 1.06 | PBM binding z-score [3]: 2.14 | PBM binding z-score [4]: 0.0365 | PBM binding z-score [5]: -0.0292 | PBM binding z-score [6]: 0.773 | PBM binding z-score [7]: -0.132 | PBM binding z-score [8]: -0.272

GTACCAAGGTGAATAGGTCGTTCATGAGTAGGCG
PBM binding z-score [1]: 1.96 | PBM binding z-score [2]: 2.67 | PBM binding z-score [3]: 1.47 | PBM binding z-score [4]: 0.154 | PBM binding z-score [5]: 1.99 | PBM binding z-score [6]: 1.78 | PBM binding z-score [7]: 0.565 | PBM binding z-score [8]: 0.67

GTACCAAGGTGAATAGGTCGTTGGTGAGTAGGCG
PBM binding z-score [1]: 1.93 | PBM binding z-score [2]: 2.86 | PBM binding z-score [3]: 1.13 | PBM binding z-score [4]: -0.312 | PBM binding z-score [5]: 1.99 | PBM binding z-score [6]: 1.71 | PBM binding z-score [7]: 0.526 | PBM binding z-score [8]: 0.359

GCTTGCGGGTCAAAGGTTATAGCATGAATAGAAT
PBM binding z-score [1]: 2.73 | PBM binding z-score [2]: 6.3 | PBM binding z-score [3]: 4.14 | PBM binding z-score [4]: 2.1 | PBM binding z-score [5]: 8.79 | PBM binding z-score [6]: 3.83 | PBM binding z-score [7]: -0.22 | PBM binding z-score [8]: 0.927

TAGACAGGGTCAAAGGCCAGAGTACGAATGTCGA
PBM binding z-score [1]: 3.3 | PBM binding z-score [2]: 5.52 | PBM binding z-score [3]: 4.86 | PBM binding z-score [4]: 2.49 | PBM binding z-score [5]: 6.9 | PBM binding z-score [6]: 3.23 | PBM binding z-score [7]: 0.292 | PBM binding z-score [8]: 2.18

GCTATTAGTTGAAAGGGCGACCGAATGATTCTCG
PBM binding z-score [1]: 0.767 | PBM binding z-score [2]: 0.148 | PBM binding z-score [3]: 0.219 | PBM binding z-score [4]: 0.775 | PBM binding z-score [5]: 0.22 | PBM binding z-score [6]: -0.155 | PBM binding z-score [7]: -0.468 | PBM binding z-score [8]: 0.16

CCAGACAGGTGATAAGGTAACTCAGCCTCGATTA
PBM binding z-score [1]: 0.435 | PBM binding z-score [2]: 0.392 | PBM binding z-score [3]: 0.586 | PBM binding z-score [4]: 0.284 | PBM binding z-score [5]: 0.276 | PBM binding z-score [6]: 1.77 | PBM binding z-score [7]: 1.72 | PBM binding z-score [8]: 0.103

GCAGACAGGTGAAACGCAGTTAACTCAGGGTGGC
PBM binding z-score [1]: -0.134 | PBM binding z-score [2]: 0.384 | PBM binding z-score [3]: 0.0446 | PBM binding z-score [4]: -0.62 | PBM binding z-score [5]: 0.577 | PBM binding z-score [6]: 0.459 | PBM binding z-score [7]: -0.813 | PBM binding z-score [8]: -0.764

GTACCAAGGTGAATAGGTCGCTGATGAGTAGGCG
PBM binding z-score [1]: 1.69 | PBM binding z-score [2]: 2.65 | PBM binding z-score [3]: 1.53 | PBM binding z-score [4]: -0.316 | PBM binding z-score [5]: 1.66 | PBM binding z-score [6]: 1.59 | PBM binding z-score [7]: 0.0254 | PBM binding z-score [8]: -0.0986
